Measurements published in the supplement of paper PMC11417369.
The full ranking holds about 25,000 sequences; the median of “ln(normalized median fluorescence intensity)” is about 9.3, and the highest 2% start at about 10. This excerpt belongs to a sample that is enriched for the highest values.

System: PF3D7_0420300 AP2 domain 1 (GST-tagged)
Test: gcPBM binding intensity (ln(normalized median fluorescence intensity)); higher = stronger DNA binding
Outline: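 Binding intensity values are the highest Masliner-normalised natural-log median intensity among replicate spots of either probe orientation. The binding step lasted 1 h in 1× PBS with 1% milk, 0.2 mg/ml BSA, 0.5% salmon testes DNA and 0.03% Triton X-100, using GST-tagged P. falciparum DNA-binding domains expressed in E. coli on an Agilent 4 × 180k array of primer-extended double-stranded 36-bp intergenic genomic probes plus negative controls. Alexa488 anti-GST antibody and a 488 nm scan detected bound protein.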

Row | Sequence | gcPBM binding intensity (ln)
1 | TACGTATGCCTGTGATGTACATATATATATACATAC [XGTACX_site4728] | 9.36
2 | AAAAATATGAAGACACAATATAGAAATAAAAATATA [XGTACX_negctrl_site244] | 9.44
3 | TATATACACATATATAAACACACAAAAAAAAAAAAA [CACACA_site8626] | 9.6
4 | TATAAAAATAAAAAAAGTACACATAAAAATATATAT [XGTACX_site5189] | 9.62
5 | TATTAAACTGGACACACACACACACCCATATATAAA [CACACA_site4579] | 10.2
6 | TTTTCTTTCTTGTTTCGTATATTATAAAAAAAAAAG [CACACA_negctrl_site854] | 8.96
7 | GGAATAATATAAAACACACACATAAATATAAATATA [CACACA_site3376] | 9.9
8 | CACAAAAAGAAACACACACACATATATATATATATA [CACACA_site999] | 9.73
9 | TTAATTTTTAGAAGAACACACACATATATATTATGA [CACACA_site7969] | 9.59
10 | TATATACATAAACACACACACACATATATATATATA [CACACA_site8707] | 10.1
11 | TTAATTATAATTATATGTACGAACTTTTTTTTTTTT [XGTACX_site6586] | 9.14
12 | AGGATATGCAGACACACACACATATAGATTTATATA [CACACA_site7100] | 9.73
13 | CACATATAAATATTAACACACATAATGAGTTATATA [CACACA_site7316] | 9.33
14 | CATACATACAGACACACACACATATAAATACATACA [CACACA_site6533] | 10
15 | TTTTTATATTTTATTAGTACTTATTATATATATAAT [XGTACX_site4900] | 9.26
16 | AACTATAAAAATTTTACACACTGTTTTTAAATAATG [CACACA_site5928] | 9.4
17 | CATTATAAGAAACACACACACATATATATATATATA [CACACA_site1051] | 9.73
18 | CACGCGCACCAACACACACACACACCCATATATATA [CACACA_site2204] | 10.3
19 | ATAAATAAAAACACAAAACAAAACAAAACAAAACAA [CACACA_negctrl_site1257] | 9.41
20 | CCCATGCATTTTTGCACACACATATATTTATAAATA [CACACA_site6785] | 9.58
21 | AAAAATCATTTAAGAACACACAAATATTTCCATTAA [CACACA_site1488] | 9.35
22 | AAAAAGTGATTAAAATGTACAAAATGCATAAAAGAA [XGTACX_site6625] | 9.6
23 | TAAAAGGATACATATACACACATATATATATATATA [CACACA_site2791] | 9.32
24 | AAAAAATTAAAAATCACACATAAATATATATAAAAA [CACACA_site4192] | 9.48
25 | TATATATTATATAAATAAATAAATATATATATTTAT [TGCATGCA_negctrl_site270] | 8.94

Row | Sequence | gcPBM binding intensity (ln)
26 | CACAATGGTTTATATACACACTGTTGCAAATTCTTC [CACACA_site5659] | 9.45
27 | AACATATACACGAACACACACACATATAAATAAATA [CACACA_site6380] | 9.96
28 | TTTATTTAATTCATTGCATGTAATTTTTGTGTCCAC [TGCATGCA_site677] | 9.21
29 | TACACAGACGGACACACACACACACTAGAAAAAAAA [CACACA_site4435] | 10
30 | TTTTGTTATATTCAATATTTATATATTATAAATATA [CACACA_negctrl_site1705] | 9.11
31 | TGTTTATATAATATTCTACACACCAACAACAAACAT [CACACA_site8087] | 9.74
32 | TTGCATATTTCTAATTGTACATTATTTTATTTTATA [XGTACX_site8451] | 9.45
33 | ATATTATATATATACACACACACATGCATGCACCTA [CACACA_site106] | 10.2
34 | TTTATTAATAAACACACACACACACCCAAAATAAAA [CACACA_site7966] | 10.2
35 | CAAAGAGAAATAAACACACACAAAATAAAGAAAAAA [CACACA_site2245] | 9.74
36 | ATTCTAAATATCAGTGCACACATTTCTACGCAAAGT [CACACA_site474] | 9.36
37 | ATAAATTAAAAACACACACACATCTGGATACCCCTA [CACACA_site5780] | 10.1
38 | GAAGGAAATAATAGTAGTACAAATGGTAAGAAATAT [XGTACX_site5845] | 9.7
39 | TATATATATATATATGGTACAGTTTATGCCTTTTAA [XGTACX_site6695] | 9.14
40 | TACAAAAAAAATGTATTTAGGACATATATATGTTTA [XGTACX_negctrl_site455] | 9.02
41 | TAGTGTATGATAATATGTACATACATTTATATAATA [XGTACX_site6330] | 9.11
42 | TTTTTGCAAAAAGAAATAATTTTATTTTAGTTCGGA [CACACA_negctrl_site1718] | 8.78
43 | ATATGTTTATTAAATGCATGTCAAGACTTAAGATAT [TGCATGCA_site329] | 9.24
44 | AAAAAAAATACATACACACACACACCCACATATATA [CACACA_site3561] | 10.1
45 | TTTTTTGTTAAGTTGGTGCAAACAATAGTTATTGAC | 8.95
46 | AGCAAAAATTAAATAAATAAATATATATATATATAT [TGCATGCA_negctrl_site449] | 9.12
47 | AACATATAAAAATATGCACACACAGGAATACAAACA [CACACA_site8127] | 10.3
48 | CATATATATTTGTTCACACACACACCCAAAAAAAAA [CACACA_site2476] | 9.99
49 | AACATAATAAAAATGGATATAATTCAAAGTTTGTAA [TGCATGCA_negctrl_site529] | 9.25
50 | CACAGATAAATTAACACACACACACCCATATATATA [CACACA_site3960] | 10.1

Row | Sequence | gcPBM binding intensity (ln)
51 | TACACCCACCAACACACACACACACTAATAAAAAAA [CACACA_site8060] | 10.1
52 | GATAATTATGGACACACACACACACCCACAACTAAA [CACACA_site8824] | 10.3
53 | AATAAACATATATACACACACAAAAAAAAAAACATA [CACACA_site424] | 10.2
54 | ATTTAATACAAATACACACACAAATAAATACAGATA [CACACA_site5956] | 10.2
55 | TTTTTTTTTTTTTTTGGTACACATTTTGGTTAATGG [XGTACX_site5109] | 9.06
56 | TATATTTATTTATATACACACACTTGTATAAAAAAT [CACACA_site2036] | 9.4
57 | AAAAATTAAAATATTATAGTTGAAACTTTTATAAAT [TGCATGCA_negctrl_site454] | 8.81
58 | ATAAAAAAAGGACACACACACATATATATATATATA [CACACA_site5662] | 9.93
59 | ATATGTATAAAAATCCGTACATAAGTGTGCGTATAT [XGTACX_site4376] | 9.32
60 | CAAAAAAACAAACACACACACACACCCATATATATA [CACACA_site3653] | 10.2
61 | CACAGATAAATTAACACACACACACGGATATTTATA [CACACA_site7788] | 10.2
62 | TATAAAAAATATAATTGTACATAAAGGTTAAAATGT [XGTACX_site6138] | 9.47
63 | AAAAAAAAAAAAAAAACACACACATACACCCAAAAA [CACACA_site7910] | 9.69
64 | GTAATATCAATATAAAGTACACACTATAGTATGTAT [XGTACX_site4714] | 9.52
65 | CACACGCACGAACACACACACACACGCATATAAATA [CACACA_site6302] | 10.3
66 | CAAAAGGATATGCACACACACACACGGATATTTATA [CACACA_site7099] | 10.2
67 | AAGAATTATATTAATAGTACATATATATTAATTTAT [XGTACX_site5713] | 9.08
68 | TATATTAACAAAATGGTGCAATAATTTCTATATTGT [GTGCAC_site9430] | 9.21
69 | ATAGACAGCGCACAAACACACAAACACGCACGCACA [CACACA_site6349] | 9.6
70 | CTAGCAAATACATACACACACACACCGATACATATA [CACACA_site9164] | 10.2
71 | TTATATATTAAGAAATGTACGAAAAAAAAAATTATA [XGTACX_site3893] | 9.2
72 | CATACTGTTATAAAATGTACGCATATACACACACAT [XGTACX_site7256] | 9.89
73 | TAATTTCTTATGTATTGTACAAATAATGTATGATAT [XGTACX_site270] | 9.2
74 | AAGCACAAAAAATACACACACAAAAAATAAAAAAAG [CACACA_site1840] | 10.1
75 | AATAAATATATATACACACCCATATATATATATATA [CACACA_site2595] | 9.43

Row | Sequence | gcPBM binding intensity (ln)
76 | ATATATAACTTTTCTTAACACACAAAAAACAAAAAT [CACACA_site8748] | 9.56
77 | CATACATACAAACACACACACATATATATATATATA [CACACA_site43] | 9.86
78 | TATAAACATTATAAATGTACAAATATATATATATAT [XGTACX_site3218] | 9.28
79 | ATATTCATGTTGATATGTACTTATTCTATATTGAAT [XGTACX_site8347] | 9.28
80 | ATATATATGGAAACAGTGCAATACATATATATATAT | 9.71
81 | TAATAACTACAAAAAAAAAAGAAAAATAGAAAAAGG [CACACA_negctrl_site1102] | 9.55
82 | TAATTTTTAATTGTAGCATGCAGTATTTTTAAATAT [TGCATGCA_site140] | 8.97
83 | AGGATACACGGACACACACACATATATATATATATA [CACACA_site4654] | 9.9
84 | AATATATAGCTAAAAACACACAAATATATACGCATA [CACACA_site3608] | 9.69
85 | AATAGAAAAAAAAAATGTACACATATAAAAGCATAT [XGTACX_site6306] | 9.77
86 | TATATACACCCACATACACACAAATAAAAAAACACC [CACACA_site3414] | 9.98
87 | CACAAAAAGAAACACACACACATATATATTTATTAT [CACACA_site3646] | 10.1
88 | GTATCAAAAGAATACACACACACATACATATATATA [CACACA_site3796] | 10.2
89 | AATAAAGCAATAAATACACACATATATATATATATA [CACACA_site2934] | 9.31
90 | TCATTTCACAAACACACACACACAATATATTTCCTT [CACACA_site3905] | 10.1
91 | TAATAATACCCAAGCACACACACACCCATATATATA [CACACA_site4831] | 10
92 | ACTTGTAAGAGACACACACACACACGGATATAAATA [CACACA_site6517] | 10.1
93 | TAAATAAATACATACACACACATACCTATATTTATA [CACACA_site7466] | 9.93
94 | ATAAAAACATAAAAATGTACATATATATATATATAT [XGTACX_site7165] | 9.23
95 | TCTTTTTAGATATATACACACCGTGTCTACCTATAC [CACACA_site7551] | 9.41
96 | TACACCCATAGACACACACACACGCATAAAAAAAAA [CACACA_site8428] | 9.93
97 | TATGTGAATATAATCACACACAATACGGAAAGAGAC [CACACA_site7311] | 10.2
98 | ATTTGGCATAAACACACACACACACCCACCCACATA [CACACA_site8096] | 10.4
99 | CAAAAAATGAAACACACACACACACCCATAAATAAA [CACACA_site1231] | 10.1
100 | TGGATATATGTAAAAATTGCAAGAAAGATAAAAGGA [CACACA_negctrl_site64] | 9.6
